Sampled rows, rich in hits. Any-hit rate of the full collection: about 4.8%.
DAX1 inh-1: DAX1 (NR0B1) inhibition, primary screen. HEK293T StAR-luciferase reporter, SF-1/DAX-1 repression relief. inhibition, % at 6.8 µM. hit rate 1.1% among 370,000;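 active means inhibition above the mean over all tested compounds plus 3 SD, cut at about 3.6% in these data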;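 further: higher inhibition means more luminescence from relief of DAX-1 repression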
ssDAF12 agonist: S. stercoralis DAF-12 activation, primary screen; activation, % at 6.8 µM; AID 652126; hit rate 1% among 370,000; HEK293 ssDAF-12/GRIP1 lit1-tk-luc reporter, luminescence; % of 3 µM dafachronic acid response;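 active means activation above the mean over all tested compounds plus 3 SD, cut at about 0.9% in these data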
hcDAF12 agonist: activators of H. contortus DAF-12 nuclear receptor. HEK293 hcDAF-12 lit1-tk-luc reporter, luminescence; 0% DMSO, 100% Δ7-dafachronic acid. activation, % at 6.8 µM. hit rate 1.4% among 370,000. AID 652067;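 active means activation above the mean of all tested compounds plus 3 SD, cut at about 5.5% in these data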
SMARCA2 activ: increases SMARCA2 function in MMTV reporter cells; MG213 cells, MMTV-luciferase reporter, dexamethasone, overnight; activation, % at 9.1 µM; hit rate 1% among 370,000; AID 652017; in the data active means activation above about 7.8%
DAX1 inh-2: inhibitors of human orphan nuclear receptor DAX1 (NR0B1); hit rate 0.99% among 340,000; inhibition, % at 6.75 µM; HEK293 Gal4-DAX1 luciferase reporter, luminescence; P51843;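 active means inhibition above the mean over all tested compounds plus 3 SD, cut at about 4.2% in these data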;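 further: inhibition shows as a rise in luminescence from relieved DAX1 repression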
Target sequence (P51843 207-470 limits assumed): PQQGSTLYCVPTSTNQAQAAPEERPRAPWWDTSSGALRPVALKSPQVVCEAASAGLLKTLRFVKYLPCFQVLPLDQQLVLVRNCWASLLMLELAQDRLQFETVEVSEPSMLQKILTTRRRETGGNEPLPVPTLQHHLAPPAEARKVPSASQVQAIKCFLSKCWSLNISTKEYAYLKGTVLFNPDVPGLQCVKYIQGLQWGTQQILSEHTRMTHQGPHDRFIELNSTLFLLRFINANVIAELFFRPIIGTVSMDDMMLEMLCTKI
hgDAF-12 ag: activates the H. glycines DAF-12 receptor ligand-binding domain. HEK293 GAL4-hgDAF12 UAS-luciferase reporter, agonist luminescence; normalized to butyrate control. activation, % at 6.8 µM. hit rate 1.8% among 370,000;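 active means activation above a cutoff set at the mean of all screened compounds plus 3 SD, cut at about 10% in these data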
SMARCA2 conf: confirmation of SMARCA2 (BRM) function activators; shares compounds with SMARCA2 activ; MG213 cells, MMTV-luciferase with dexamethasone, luminescence, overnight; MG213 cells expressing E1A, Rb sequestered; DMSO wells 0%, reference activator 100%; activation, % at 9.1 µM; hit rate 30% among 3,500; AID 652260;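 active means activation above its plate's cutoff, the mean activation of tested wells plus 3 SD, cut at about 7.9% in these data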
GAL4-VP16 Luc: activates GAL4-VP16 luciferase, flagging SMARCA2 activator hits. hit rate 41% among 3,500. activation, % at 9.1 µM. shares compounds with SMARCA2 activ. HEK293 GAL4-VP16 pG5luc reporter, luciferase luminescence; scaled: DMSO wells 0%, SAHA wells 100%;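 active means activation above the solvent-only control well mean plus 3 SD, averaged across control plates, cut at about 5.2% in these data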
A number is an active result; – = inactive; · = no result shown.

SMILES | DAX1 inh-1 | ssDAF12 agonist | hcDAF12 agonist | SMARCA2 activ | DAX1 inh-2 | hgDAF-12 ag | SMARCA2 conf | GAL4-VP16 Luc
COc1ccc(CNc2ccc3c(c2)ncn3C)cc1OC | – | – | – | – | – | – | · | ·
COc1ccccc1OCCNC(=O)c1ccc(Br)cc1 | – | – | – | 8.8 | – | – | – | –
N#C/C(=C\C=C\c1ccccc1)c1nc(-c2ccc3c(c2)OCO3)cs1 | – | – | – | 9.8 | – | – | – | –
CC(=O)Nc1ccc2c(c1)-c1ccc(F)cc1C2 | – | – | – | – | – | – | · | ·
N/C(Cc1cccs1)=N\OC(=O)COc1ccccc1Cl | – | – | – | 8.4 | – | – | – | 6.8
CC(C)c1ccc(C(=O)CN2C(=O)NC3(CCc4ccccc43)C2=O)cc1 (stereo unspecified) | – | – | – | 11 | – | – | – | –
Cc1ccc(CNC(=O)C2=NNC(=O)CC2)cc1 | – | – | – | 12.1 | – | – | – | 7.9
Cc1ccc(C)c(C(=O)COC(=O)c2cccc(N3C(=O)c4c(C)nc5ccccc5c4C3=O)c2)c1 | – | – | – | 14.2 | – | – | – | –
COc1ccc2c(c1)oc(=O)c1cc(OC)ccc12 | – | – | – | 9.1 | 4.6 | 13 | 20 | 6.5
CCOc1ccc2nc(NC(=O)/C=C/c3ccc4c(c3)OCO4)sc2c1 | – | – | – | – | – | – | · | ·
CCC(=O)NC(c1ccccc1)c1nc2ccccc2[nH]1 (stereo unspecified) | – | – | – | 8.5 | – | – | – | –
Cc1ccc(/C(O)=C/C(=O)C(=O)NC23CC4CC(CC(C4)C2)C3)cc1 | – | – | – | – | – | – | · | ·
CC1=CS/C(=C(/C#N)C(=O)N2CCOCC2)N1c1ccccc1 | – | – | – | – | – | – | · | ·
COc1cc(C(=O)NCCOc2cccc3cccnc23)cc(OC)c1OC | – | – | – | 11 | – | – | – | –
COc1ccc(C(=O)N(CC(=O)NC(C)(C)C)c2ccc3c(c2)OCCO3)cc1OC | – | – | – | – | – | – | · | ·
COc1ccccc1NC(=O)Nc1ccc(N2CCOCC2)cc1 | – | – | – | 8.8 | – | – | 8.1 | 5.6
CN(C)CCNc1ccc2ncn3c4ccc(O)cc4c(=O)c1c23 | – | – | – | 15 | – | – | 141 | –
COc1ccc(NC(=S)NC(=O)c2ccc3c(c2)OCCO3)cc1 | – | – | – | 11 | – | – | – | 11
O=C(Nc1cccc(F)c1)Nc1ccc2c(c1)CCC2 | – | – | – | 8.8 | – | – | 9.8 | 6.5
Cc1ccc(CN2CCN(c3ccccn3)CC2)s1 | – | – | – | 9.6 | – | – | – | –
O=C(CC1CCCC1)Nc1ccc2c(c1)CCC2 | – | – | – | 9.0 | – | 12 | 13 | –
CC(NC(=O)c1ccc(Br)cc1)c1ccc2c(c1)CCCC2 (stereo unspecified) | – | – | – | – | – | – | · | ·
Cc1ccsc1C(=O)Nc1nccs1 | – | – | – | 9.3 | – | – | – | –
CN1/C(=C\C=[N+](C)c2ccccc2)C(C)(C)c2ccccc21 | – | – | – | – | – | – | · | ·
CC(=O)N1CCN(C(=O)CNC(=O)c2ccc(Br)o2)CC1 | – | – | – | – | – | – | · | ·
SMILES | DAX1 inh-1 | ssDAF12 agonist | hcDAF12 agonist | SMARCA2 activ | DAX1 inh-2 | hgDAF-12 ag | SMARCA2 conf | GAL4-VP16 Luc
C/C(=N/O)c1cccc(N2Cc3ccccc3C2)c1 | – | – | – | – | – | – | · | ·
COc1ccc(-c2cc(C(=O)O)c(C)o2)cc1OC | – | – | – | – | – | – | · | ·
COc1ccc(CNS(=O)(=O)CC2NCc3cc(OC)ccc32)cc1 (stereo unspecified) | – | – | – | 10.0 | · | – | – | –
Cc1nc(CS(=O)(=O)c2ccccc2)cc(Sc2ccccc2Cl)n1 | – | – | – | 8.2 | – | – | – | 6.9
COc1cc(OC)cc(-c2oc(=O)c3cc(OC)c(OC)cc3c2C#CCCO)c1 | – | – | – | – | – | – | · | ·
O=S(=O)(c1ccc(NC(=S)Nc2ccc3c(c2)OCO3)cc1)N1CCOCC1 | – | – | – | – | – | – | · | ·
CCCC(C)NNC(=O)c1cc2ccccc2[nH]1 (stereo unspecified) | – | – | – | – | – | – | · | ·
Cc1ccc(C(=O)NC2=NCCS2)cc1 | – | – | – | 8.8 | · | – | – | 13
Cc1ccc(N=C2C(=O)Nc3ccccc32)cc1C | – | – | – | – | – | – | · | ·
Cc1ccc(S(=O)(=O)NN=CC2(c3ccccc3)CC2)cc1 | – | – | – | 9.8 | – | – | – | –
Clc1ccc(-c2cc(-c3ccccc3)on2)cc1 | – | – | – | – | – | – | · | ·
CC(C)OC(=O)c1cc2c(ccn2-c2ccc(F)cc2)n1CC(=O)N1CCN(C(=O)c2ccco2)CC1 | – | – | – | – | – | – | · | ·
Cc1ccc(-c2nn(-c3ccccc3)cc2/C=N/NC(=O)c2ccncc2)o1 | – | – | – | – | – | – | · | ·
O=C1ON(Cc2ccccc2)C(c2ccccc2)N1c1ccccc1 (stereo unspecified) | – | – | – | 11.4 | – | – | – | –
O=C(O)c1ccc(Cn2cnc3sc4c(c3c2=O)CCCC4)cc1 | – | – | – | – | – | – | · | ·
N#Cc1c(NC(=S)NC(=O)C2CCCC2)sc2c1CCCCC2 | – | – | – | 13 | – | – | – | –
CN(C)CCNc1ccc(CO)c2sc3ccc(O)cc3c(=O)c12 | – | – | – | 14 | – | – | – | 11
CN1CCN(S(=O)(=O)c2ccc(Sc3nnnn3-c3ccccc3)c([N+](=O)[O-])c2)CC1 | – | – | – | – | – | – | · | ·
CN1CCc2c(sc3c2C(=O)NC(c2cccc(OC(=O)c4cccs4)c2)N3)C1 (stereo unspecified) | – | – | – | 14 | – | – | – | 11
CCCCN(C(=O)Cc1cccs1)c1nnc(-c2cccnc2)s1 | – | – | – | 11 | – | – | 7.9 | 5.5
O=C(N/N=C/c1ccc([N+](=O)[O-])cc1)c1cnccn1 | – | – | – | – | · | – | · | ·
O=C(C1COc2ccccc2O1)N1CCCCC1 (stereo unspecified) | – | – | – | – | – | – | · | ·
COCCN1CCN(C(=O)C2CCC(=O)N(Cc3ccccc3F)C2)CC1 (stereo unspecified) | – | – | – | – | – | – | · | ·
COc1ccccc1NS(=O)(=O)c1cc(NC(=O)c2[nH]c(C)c(C(C)=O)c2C)ccc1N1CCOCC1 | 4.0 | – | – | 9.9 | – | – | 11 | 6.0

Screening results as filed in PubChem BioAssay.
